In PubChem BioAssay (NCI):
The panel holds about 83,000 compounds, 20% with a hit somewhere; the sample as a whole holds those more often.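 Each cell line was grown in a 96-well plate and treated with one concentration of compound for 48 hours. Values below 10 were considered active.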 Unmarked numbers belong to inactive results. Active and inactive are the calls of the source.

Legend:
Assay in all cases: NCI-60 one-dose screen, 48 h (100 = growth as untreated, 0 = no growth, -100 = all killed)
Conditions in all cases: 10 µM unless noted
NCI-H23 lung = tested on: NCI-H23 lung
NCI-H226 lung = tested on: NCI-H226 lung
NCI-H322M lung = tested on: NCI-H322M lung
HOP-62 NSCLC = tested on: HOP-62 NSCLC
NCI-H460 lung = tested on: NCI-H460 lung
HOP-92 NSCLC = tested on: HOP-92 NSCLC
NCI-H522 lung = tested on: NCI-H522 lung
A549/ATCC NSCLC = tested on: A549/ATCC NSCLC
786-0 renal = tested on: 786-0 renal
COLO 205 colon = tested on: COLO 205 colon

| SMILES | growth (NCI-H23 lung) | growth (NCI-H226 lung) | growth (NCI-H322M lung) | growth (HOP-62 NSCLC) | growth (NCI-H460 lung) | growth (HOP-92 NSCLC) | growth (NCI-H522 lung) | growth (A549/ATCC NSCLC) | growth (786-0 renal) | growth (COLO 205 colon) |
| --- | --- | --- | --- | --- | --- | --- | --- | --- | --- | --- |
| COc1ccc(C2=NN(C=O)C(c3ccc(Oc4nc5c(c(=O)n(C)c(=O)n5C)n4C)c(OC)c3)C2)cc1 (stereo not given) | 80.7% | 82.4% | 76.6% | 87% | 99% | 95.2% | 92.9% | 56.6% | 103% | 91.5% |
| C=C(C)[C@@H]1CC[C@]2(COCCCNCCCN)CC[C@]3(C)[C@H](CC[C@@H]4[C@@]5(C)CC[C@H](OCCCN)C(C)(C)[C@@H]5CC[C@]43C)[C@@H]12 | -73.2% (active) | 45.2% | 41.7% | -59.1% (active) | -83% (active) | 75.3% | -69.6% (active) | -66.6% (active) | -83.6% (active) | -31.1% (active) |
| CC(C)n1nc(-c2ccc3oc(N)nc3c2)c2c(N)ncnc21 | 2.3% (active) | -28.2% (active) | -7.33% (active) | -25.5% (active) | 5.28% (active) | -40% (active) | 2.22% (active) | -6.71% (active) | -36.7% (active) | -3% (active) |
| CCOC(=O)c1ccc2c(c1)c1c(C)c3cnccc3c(C)c1n2C | -51.2% (active) | -33.6% (active) | -14.1% (active) | -47.3% (active) | -17.2% (active) | -24.2% (active) | -79.1% (active) | -11.8% (active) | -95.7% (active) | -63.9% (active) |
| COC(=O)c1cc(-c2ccc(OC)c(OC)c2)[nH]c1N/N=C/c1c(Cl)cccc1Cl | 40.7% | 62.4% | 55.1% | -7.06% (active) | 14.6% | 52.7% | 13.7% | 43% | 8.47% (active) | 28% |
| CN1C(=O)N(C)C2C1NN=c1s/c(=C\c3ccccc3F)c(=O)n12 (stereo not given) | 33.1% | 57.8% | 37.3% | 32.9% | 3.14% (active) | 76.8% | -8.56% (active) | 21% | 36% | 8.94% (active) |
| Nc1nc(N)c2c(n1)NC(c1ccc3c(c1)OCO3)CC(c1cccc(Nc3ccncc3)c1)=N2 (stereo not given) | 90% | 84.6% | 96.9% | 90.4% | 96.5% | 70.7% | 77.3% | 79.6% | 96.9% | 86.3% |
| CC(=O)[C@H]1CC[C@]2(C)[C@@H]1CC[C@@H]1[C@@]3(C)C/C(=C/c4cccnc4)C(=O)C(C)(C)[C@@H]3CC[C@]12C | 78.2% | 81.1% | 91.6% | 115% | 67.3% | 48.8% | 68% | 65.9% | 121% | 64.2% |
| CN1CCN(Cc2ccc(NC(=O)c3cncc(C#Cc4c(N)ncc5cc(F)ccc45)c3)cc2C(F)(F)F)CC1 | -39.5% (active) | 22.2% | 40.5% | 45.1% | -19.8% (active) | -14.2% (active) | 34.4% | 45% | -94% (active) | -20.5% (active) |
| C#CCOc1cccc(Nc2ncnc3c(NC(=O)CCl)cccc23)c1 | 6.09% (active) | 48.9% | 72.5% | 95.7% | 51.2% | -62.1% (active) | -73.5% (active) | 47.4% | -45.4% (active) | -55.5% (active) |
| COc1ccc(Cn2cc3c(c2)-c2oncc2CC3)cc1 | 79.8% | 86.9% | 89.6% | 58.8% | 39.9% | 70.1% | 71% | 52.1% | 72.5% | 68.4% |
| Cc1ccc(-c2nn(CC(=O)N3CCOCC3)c(N)c2C#N)cc1 | 100% | 102% | 110% | 108% | 106% | 111% | 101% | 95.8% | 100% | 122% |
| O=C(OCc1ccc2c(Br)cc(Br)c(O)c2n1)N1CCN(C(=O)c2cc3ccccc3[nH]2)CC1 | 39.4% | 39.5% | 44.9% | 23.3% | 12% | 25.7% | 37.5% | 12.7% | 49.3% | 50.6% |
| O=S(=O)(c1ccc(NCSc2nc3ccccc3s2)cc1)c1ccc(NCSc2nc3ccccc3s2)cc1 | 102% | 87.8% | 103% | 66.4% | 104% | 70.7% | 69.7% | 91.1% | 99.6% | 97.1% |
| CC(=O)Cc1nsc(NC(=O)c2cc(-c3cc(Cl)ccc3Cl)oc2C)n1 | 99.5% | 94.5% | 104% | 102% | 103% | 112% | 90.2% | 98.8% | 97% | 115% |
| CCOc1cc(\C=N/N=C(N)/C(N)=N\N=C/c2ccc(O)c(OCC)c2)ccc1O | 97.7% | 99.9% | 103% | 109% | 107% | 116% | 105% | 107% | 110% | 5.55% (active) |
| CCN(CC)CCN1C(=O)c2c(c(C)c3c(oc4cc(OC)ccc43)c2C)C1=O | 95.9% | 27.8% | 85.3% | 95.9% | 44.7% | 100% | 91.9% | 104% | -74% (active) | 99.1% |
| O=C1c2ccccc2-c2c1c1ccncc1c(=O)n2CCCn1ccnc1 | 51.8% | 54.4% | 83.8% | 39.9% | 21.8% | 78.5% | 29.6% | 56.3% | 55.4% | 56.4% |
| C=CC(=O)Nc1ccc2ncnc(Nc3cccc(NS(=O)(=O)CCC)c3Cl)c2c1 | 68.9% | 46.7% | 15.8% | 67.3% | 68.6% | 35.1% | 17.8% | 50.8% | 42.4% | 12% |
| Oc1ccc(C2OCCO2)c2cccnc12 | 33% | 23.4% | 92.5% | 51.6% | 68.1% | 68.8% | 92.9% | 56.3% | 97.9% | 63.7% |
| COc1cccc(/C=C2\CCc3ccccc3C2=O)c1 | 83.6% | 93.6% | 98% | 88.4% | 96.6% | 64.3% | 62.9% | 85.1% | 81.4% | 112% |
| Cc1cc(C)n(C(=O)CSc2nc3sc4c(c3c(=O)n2-c2ccccc2)CCCCC4)n1 | 91.6% | 98.1% | 99.1% | 96.3% | 103% | 95.1% | 85.8% | 97.6% | 108% | 115% |
| C#CCOc1cccc(-c2ncnc3cc(NC(=O)CCl)ccc23)c1 | 10.3% | -11% (active) | 71.8% | -46.2% (active) | -18.7% (active) | -67.1% (active) | -77.1% (active) | 16.7% | -85.4% (active) | -82.4% (active) |
| O=C1CC2C=CCN2C=C1NC(=O)c1ccccc1 (stereo not given) | 101% | 102% | 99.8% | 114% | 111% | 110% | 104% | 92.6% | 98.5% | 102% |
| COc1ccc(Cn2cc(C(=O)N=Nc3c(O)[nH]c4ccc(Br)cc34)nn2)cc1 | 102% | 97.5% | 102% | 111% | 111% | 114% | 89.1% | 95.1% | 99.6% | 115% |
| CCOC(=O)CC1CSC(N/N=C(/C)c2cccc(C(F)(F)F)c2)=N1 (stereo not given) | 103% | 99.6% | 89.6% | 97% | 110% | 100% | 82.2% | 87.7% | 97% | 107% |
| O=C(/C=C/c1ccc(Cl)cc1)c1ccc(-n2cc(CN3CCN(c4cc5c(cc4F)c(=O)c(C(=O)O)cn5C4CC4)CC3)nn2)cc1 | 85.4% | 76.3% | 78.1% | 85.5% | 82.2% | 84.8% | 79.1% | 89% | 78.1% | 97.1% |
